Bioassay records as filed in PubChem BioAssay.
Compounds with a hit are over-represented: about 12% of the library has one in this group of screens.
Pf growth 48h: Primary qHTS for delayed death inhibitors of the malarial parasite plastid, 48 hour incubation | P. falciparum luciferase growth in erythrocytes, 48 h | Potency, µM (doses to about 28.7 µM), for the others: top-dose activity change, negative = inhibition, usual class: inhibitors | actives 5.9% (n = 310,000) | AID 504832, 2011; further: on the % scale 0 is the no-effect control and ±100 the full control effect
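A one-generation exposure of luciferase-tagged malaria parasites in RPMI 1640/Albumax erythrocyte culture, 37 C and 5% CO2. Inhibition is inferred from decreased luminescence after adding detection reagent.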
Pf growth 96h: Primary qHTS for delayed death inhibitors of the malarial parasite plastid, 96 hour incubation; P. falciparum luciferase reporter growth, 96 h; Potency, µM (doses to about 28.7 µM), for the others: top-dose activity change, negative = inhibition, actives largely listed as inhibitors; actives 6.9% (n = 320,000); further: on the % scale 0 is the no-effect control and ±100 the full control effect
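Infected RBCs, 2% Hct / 0.05% parasitemia final; luciferase-reporter P. falciparum; cpd 96 h, 37 C, 5% CO2; luciferase detection reagent; luminescence.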
SARS PLpro yeast: qHTS of Yeast-based Assay for SARS-CoV PLP | S. cerevisiae expressing SARS-CoV PLpro, growth rescue | Potency, µM (doses to about 32.9 µM), inactives show at the highest dose activity, positive = growth rescue, most hits filed as activators | actives 0.19% (n = 330,000) | AID 485353, 2010; calls by dose curve; further: 0% is about no effect; nearly all actives have a fitted effect of over 55% in size
Sm TGR block: qHTS Assay for the Inhibitors of Schistosoma Mansoni Peroxiredoxins; actives 3% (n = 360,000); Potency, µM (titrated, usually from 114 µM), inactives show at the top dose activity change, negative = inhibition, most hits filed as inhibitors; purified TGR, DTNB reduction, TNB absorbance 405 nm; Schistosoma mansoni thioredoxin glutathione reductase (TGR), Q962Y6; further: on the % scale 0 is the no-effect control and ±100 the full control effect; nearly all actives have a fitted effect of over 60% in size
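TGR 20 nM + NADPH 100 uM (dispensed conc.), cpd preinc 15 min RT; start with NADPH (500 uM addition) then DTNB (15 mM addition). Kinetic TNB absorbance, 405 nm filter. Four-parameter Hill fit across titration.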
The depositor's hits bear a star; ? = inconclusive; . = not tested or not shown; [ ] = dose if it differs, or a comment. Unless noted, the call rests on the fitted dose curve; in most records, active means well fitted curve in the direction sought with a large enough effect; inconclusive means small, poorly fitted or top-dose-only effect, or another doubt; inactive means no such curve, though single readings can be large; an effect the other way counts as inactive or inconclusive. Potency means the concentration at half of the fitted maximal effect.

SMILES	Pf growth 48h	Pf growth 96h	SARS PLpro yeast	Sm TGR block
Cc1cccc(NC(=O)CSc2cn(CC(=O)N3CCCCCC3)c3ccccc23)c1	.	.	.	-6.8%
O=C(c1ccncc1)N1CCN(S(=O)(=O)c2ccccc2Br)CC1	?	?	-2.5%	-2.0%
COc1cccc(C2CC(=O)N3CN(C4CCCCC4)CSC3=C2C#N)c1 (stereo not drawn)	.	.	.	2.51µM*
Cc1cc(C)n(-c2ccc(F)cc2CN2CCN(C3CCCC3)C(CCO)C2)n1 (stereo not drawn)	18.5%	1.65µM*	-0.1%	13.3%
Cc1cc2cc(CNC(=O)Nc3cccc(Cl)c3)ccc2n1C	-8.6%	2.3%	-5.5%	-6.5%
CCc1ccc2nc(N3CCN(C(=O)c4ccccc4)CC3)sc2c1	.	.	.	-4.0%
Cc1ccc(Sc2ncccc2COC(=O)Nc2ccccc2)cc1	-5.3%	-15.2%	-15.1%	20.3%
COc1ccc(C(=O)NCC(c2cccs2)S(=O)(=O)c2cccs2)cc1 (stereo not drawn)	.	.	.	-26.9%
CC(C)N=c1scc(-c2cccs2)n1/N=C/c1ccc(O)c(O)c1O	-15.9%	?	-75.3%	20µM*
Cn1c(N)c(C(=O)COC(=O)CCCc2c[nH]c3ccccc23)c(=O)n(C)c1=O	.	?	14.5%	13.0%[11.4 µM]
CCOc1ccc(CCNC(=O)c2sc3nc4n(c(=O)c3c2C)CCC4)cc1	-8.9%	?	-5.5%	-0.9%
Cc1[nH]c2ccccc2c1CCCO	-3.7%	21.0%	-0.7%	-4.0%
Cc1ccc(S(=O)(=O)NNC(=S)NCC2CCCO2)cc1 (stereo not drawn)	22.2%	20.7%	-5.3%	12.6µM*
O=C1C(SCCO)=C(SCCO)C(=O)c2ccccc21	?	?	.	0.501µM*
O=C(NCCc1ccc(Cl)cc1)c1cnc2sc(N3CCCC3)nn2c1=O	.	.	.	-2.9%
CCOC(=O)C1=C(CN2CCCCC2)NC(=O)NC1c1ccc(OC)cc1 (stereo not drawn)	.	.	.	-0.7%
COCc1c(C(=O)NCCOc2ccc(Cl)cc2)oc2ccccc12	?	?	-5.6%	-6.9%
COc1cccc(CNC(=O)c2cccc(S(=O)(=O)N3CCN(C)CC3)c2)c1	-6.6%	5.2%	-4.9%	-8.6%
Cn1nc(C(F)(F)F)c2cc(C(=O)Nc3ccc(C(F)(F)F)cc3)sc21	6.57µM*	?	-0.2%	-2.8%
O=C(NCCc1ccccc1)C1CCCN1S(=O)(=O)c1cccc2nsnc12 (stereo not drawn)	-13.2%	14.7%	-3.2%	-3.6%
Cc1cc(C)n(-c2nc(NC(C)C)nc(NC(C)C)n2)n1	3.7µM*	5.4%	-10.2%	5.7%
Cc1cc(S(=O)(=O)N2CCCC(N(C)CCc3ccccn3)C2)c(C)cc1Cl (stereo not drawn)	?	?	2.8%	44.7µM*
COc1cc(CCC(=O)Nc2ccc(C)c(S(=O)(=O)N3CCCCCC3)c2)cc(OC)c1OC	11.7µM*	10.4µM*	3.8%	-6.1%
COc1cc(C2C(C(C)=O)=C(O)C(=O)N2CCN2CCOCC2)ccc1O (stereo not drawn)	.	147.5%	0.9%	-5.9%
Cc1cccc(N2CCN(C(=O)c3c(-c4ccccc4)noc3C)CC2)c1C	?	10.4µM*	-12.0%	-0.1%
Fc1cc(F)nc(NCc2ccccc2)n1	19.3%	45.5%	-1.8%	7.4%
CC(CCc1ccccc1)NC(=O)COC(=O)c1ccc(NC(=O)CC#N)cc1 (stereo not drawn)	11.7µM*	?	1.9%	1.1%
O=C(CCN1C(=O)c2ccccc2S1(=O)=O)NCc1ccco1	18.1%	11.7µM*	-3.7%	50.2%
Cc1ccc(NC2=C(NCCO)C(=O)c3ccccc3C2=O)cc1	5.86µM*	66.6%	-2.6%	-18.8%
O=[N+]([O-])c1cccc(-c2n[nH]c(=S)n2-c2ccccc2)c1	7.3%	21.4%	2.0%	-1.9%
